From PubChem BioAssay AID1159580 (chemical genetic matrix, 2015)
The whole screen tested about 5,500 compounds, of which about 2,000 (36%) were called active. Inconclusive results (about 18%) are left out. This is one part of the list. Values without a mark were called inactive. Cut-off read from the data, not from the text of the source: active = normalized growth mostly below about 0.91 (no sharp cut-off); inconclusive = no clear call, values can overlap the other calls; inactive = mostly above about 0.92.

Assay: chemical genetic growth profiling, strain panel (AID 1159580);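 note: tested at 20 µM; growth read once vehicle control cultures reached saturation at 30 °C; 1 = growth at the plate median or of vehicle wells; lower values mean less growth of the strain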
Settings: S. cerevisiae deletion strains, growth OD

Structure (SMILES): O=C1C=CC(=O)c2c(O)c(Cl)c(Cl)c(O)c21
- normalized growth (locus YAL021C, strain ccr4, hits give low values): 0.0743 (active)
- normalized growth (locus YAL026C, strain drs2, hits give low values): 0.0712 (active)
- normalized growth (locus YAL030W, strain snc1, hits give low values): 0.065 (active)
- normalized growth (locus YBL061C, strain skt5, hits give low values): 0.0691 (active)
- normalized growth (locus YBR009C, strain hhf1, hits give low values): 0.0757 (active)
- normalized growth (locus YBR023C, strain chs3, hits give low values): 0.0713 (active)
- normalized growth (locus YBR171W, strain sec66, hits give low values): 0.0854 (active)
- normalized growth (locus YBR231C, strain swc5, hits give low values): 0.0695 (active)
- normalized growth (locus YBR279W, strain paf1, hits give low values): 0.0653 (active)
- normalized growth (locus YCL011C, strain gbp2, hits give low values): 0.0661 (active)
- normalized growth (locus YCL016C, strain dcc1, hits give low values): 0.0723 (active)
- normalized growth (locus YCL061C, strain MRC1, hits give low values): 0.0708 (active)
- normalized growth (locus YCL069W, strain vba3, hits give low values): 0.0675 (active)
- normalized growth (locus YCR088W, strain abp1, hits give low values): 0.0687 (active)
- normalized growth (locus YDL005C, strain med2, hits give low values): 0.0837 (active)
- normalized growth (locus YDL040C, strain nat1, hits give low values): 0.0677 (active)
- normalized growth (locus YDR001C, strain nth1, hits give low values): 0.0651 (active)
- normalized growth (locus YDR069C, strain doa4, hits give low values): 0.0731 (active)
- normalized growth (locus YDR137W, strain rgp1, hits give low values): 0.816 (active)
- normalized growth (locus YDR159W, strain sac3, hits give low values): 0.817 (active)
- normalized growth (locus YDR195W, strain ref2): 0.72 (active)
- normalized growth (locus YDR297W, strain sur2, hits give low values): 0.0653 (active)
- normalized growth (locus YDR334W, strain swr1, hits give low values): 0.0709 (active)
- normalized growth (locus YDR335W, strain msn5, hits give low values): 0.0705 (active)
- normalized growth (locus YDR392W, strain spt3, hits give low values): 0.11 (active)
- normalized growth (locus YEL003W, strain gim4, hits give low values): 0.0616 (active)
- normalized growth (locus YEL037C, strain rad23, hits give low values): 0.0635 (active)
- normalized growth (locus YEL061C, strain CIN8 (second series), hits give low values): 0.0685 (active)
- normalized growth (locus YER015W, strain faa2, hits give low values): 0.0696 (active)
- normalized growth (locus YER016W, strain bim1, hits give low values): 0.0673 (active)
- normalized growth (locus YER111C, strain swi4, hits give low values): 0.984
- normalized growth (locus YER155C, strain BEM2 (second series), hits give low values): 0.101 (active)
- normalized growth (locus YFR010W, strain ubp6, hits give low values): 0.0771 (active)
- normalized growth (locus YGL167C, strain pmr1, hits give low values): 0.0844 (active)
- normalized growth (locus YGL173C, strain kem1, hits give low values): 0.0767 (active)
- normalized growth (locus YGL227W, strain vid30, hits give low values): 0.0694 (active)
- normalized growth (locus YGL240W, strain doc1, hits give low values): 0.087 (active)
- normalized growth (locus YGL253W, strain hxk2, hits give low values): 0.0606 (active)
- normalized growth (locus YHR013C, strain ard1, hits give low values): 0.118 (active)
- normalized growth (locus YHR027C, strain rpn1, hits give low values): 0.0722 (active)
- normalized growth (locus YHR030C, strain SLT2, hits give low values): 0.114 (active)
- normalized growth (locus YHR079C, strain IRE1, hits give low values): 0.132 (active)
- normalized growth (locus YHR142W, strain chs7, hits give low values): 0.0821 (active)
- normalized growth (locus YJL092W, strain hpr5, hits give low values): 0.066 (active)
- normalized growth (locus YJL095W, strain BCK1 (second series), hits give low values): 0.0647 (active)
- normalized growth (locus YJL095W, strain BCK1, hits give low values): 0.118 (active)
- normalized growth (locus YJL115W, strain asf1, hits give low values): 0.0821 (active)
- normalized growth (locus YJL129C, strain trk1, hits give low values): 0.965
- normalized growth (locus YJL154C, strain vps35, hits give low values): 0.0659 (active)
- normalized growth (locus YJL164C, strain tpk1, hits give low values): 0.076 (active)
- normalized growth (locus YJL166W, strain qcr8, hits give low values): 0.0693 (active)
- normalized growth (locus YJL187C, strain SWE1, hits give low values): 0.0656 (active)
- normalized growth (locus YJR066W, strain TOR1, hits give low values): -0.00728 (active)
- normalized growth (locus YKL160W, strain elf1, hits give low values): 0.0955 (active)
- normalized growth (locus YKR026C, strain gcn3, hits give low values): 0.0721 (active)
- normalized growth (locus YKR091W, strain srl3, hits give low values): 0.0686 (active)
- normalized growth (locus YLL001W, strain dnm1, hits give low values): 0.0682 (active)
- normalized growth (locus YLL026W, hits give low values): 0.065 (active)
- normalized growth (locus YLL041C, strain sdh2, hits give low values): 0.0651 (active)
- normalized growth (locus YLR027C, strain aat2, hits give low values): 0.0649 (active)
- normalized growth (locus YLR113W, strain HOG1, hits give low values): 0.129 (active)
- normalized growth (locus YLR221C, strain rsa3, hits give low values): 0.0719 (active)
- normalized growth (locus YLR258W, strain gsy2, hits give low values): 0.0692 (active)
- normalized growth (locus YLR262C, strain YPT6 (second series), hits give low values): 0.0889 (active)
- normalized growth (locus YLR320W, strain mms22, hits give low values): 0.0961 (active)
- normalized growth (locus YLR342W, strain FKS1, hits give low values): 0.0745 (active)
- normalized growth (locus YLR357W, strain rsc2, hits give low values): 0.136 (active)
- normalized growth (locus YLR370C, strain arc18, hits give low values): 0.0692 (active)
- normalized growth (locus YLR384C, strain iki3, hits give low values): 0.0665 (active)
- normalized growth (locus YML120C, strain ndi1, hits give low values): 0.928
- normalized growth (locus YMR058W, strain fet3, hits give low values): 0.0663 (active)
- normalized growth (locus YMR125W, strain sto1, hits give low values): 0.0829 (active)
- normalized growth (locus YMR129W, hits give low values): 0.0652 (active)
- normalized growth (locus YMR205C, strain PFK2, hits give low values): 0.0948 (active)
- normalized growth (locus YMR231W, strain pep5, hits give low values): 0.0753 (active)
- normalized growth (locus YNL071W, strain lat1, hits give low values): 0.0684 (active)
- normalized growth (locus YNL183C, strain NPR1, hits give low values): 0.021 (active)
- normalized growth (locus YNL209W, strain ssb2, hits give low values): 0.0691 (active)
- normalized growth (locus YNL248C, strain rpa49, hits give low values): 0.0871 (active)
- normalized growth (locus YNL322C, strain KRE1 (second series), hits give low values): 0.0721 (active)
- normalized growth (locus YNR049C, strain mso1, hits give low values): 0.0642 (active)
- normalized growth (locus YOR001W, strain rrp6, hits give low values): 0.0755 (active)
- normalized growth (locus YOR070C, strain gyp1, hits give low values): 0.0663 (active)
- normalized growth (locus YOR080W, strain dia2, hits give low values): 0.104 (active)
- normalized growth (locus YOR083W, strain WHI5, hits give low values): 0.0727 (active)
- normalized growth (locus YOR106W, strain vam3, hits give low values): 0.0721 (active)
- normalized growth (locus YOR231W, strain MKK1, hits give low values): 0.129 (active)
- normalized growth (locus YOR265W, strain rbl2, hits give low values): 0.0661 (active)
- normalized growth (locus YOR270C, strain vph1, hits give low values): 0.108 (active)
- normalized growth (locus YOR290C, strain snf2, hits give low values): 0.963
- normalized growth (locus YPL051W, strain arl3, hits give low values): 0.0733 (active)
- normalized growth (locus YPL078C, strain atp4, hits give low values): 0.852 (active)
- normalized growth (locus YPL106C, strain sse1, hits give low values): 0.116 (active)
- normalized growth (locus YPL240C, strain hsp82, hits give low values): 0.0634 (active)
- normalized growth (locus YPL256C, strain CLN2, hits give low values): 0.147 (active)
